# This is a sample that favours compounds with a hit; in the whole collection about 12% have one here.
# USP8 block: human USP8 deubiquitinase inhibition. inhibition, % at 20 µM. purified USP8, Ub-rhodamine cleavage fluorescence, 30 min. AID 1645853. P40818. 4.2% of 47,000 active
# USP17 block: blocks human USP17 ubiquitin-rhodamine cleavage; purified USP17, Ub-rhodamine cleavage fluorescence, 3 h; inhibition, % at 50 µM; 6.5% of 47,000 active; AID 1645855
# Target sequence (A8MUK1 whole entry, looked up): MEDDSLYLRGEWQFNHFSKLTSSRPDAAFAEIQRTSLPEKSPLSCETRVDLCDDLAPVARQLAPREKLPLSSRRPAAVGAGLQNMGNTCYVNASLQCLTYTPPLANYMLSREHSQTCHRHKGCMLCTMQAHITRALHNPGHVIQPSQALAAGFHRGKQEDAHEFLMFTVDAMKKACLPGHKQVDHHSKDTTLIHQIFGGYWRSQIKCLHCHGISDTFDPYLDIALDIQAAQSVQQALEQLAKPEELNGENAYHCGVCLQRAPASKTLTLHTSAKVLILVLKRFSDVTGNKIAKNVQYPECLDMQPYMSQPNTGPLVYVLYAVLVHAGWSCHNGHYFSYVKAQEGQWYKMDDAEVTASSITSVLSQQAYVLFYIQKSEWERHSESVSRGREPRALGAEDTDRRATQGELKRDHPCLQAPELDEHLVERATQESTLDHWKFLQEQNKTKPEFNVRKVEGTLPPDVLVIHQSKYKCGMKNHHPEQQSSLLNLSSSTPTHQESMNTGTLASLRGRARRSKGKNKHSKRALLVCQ
# USP30 inh: human USP30 deubiquitinase inhibition; Q70CQ3; purified USP30, Ub-rhodamine cleavage fluorescence; inhibition, % at 25 µM; 5.3% of 47,000 active; AID 1645860
# The depositor's hits bear a star; i = inactive; . = not tested or not shown. No stated cut-off is given here; in the data, active means inhibition above about 30%; inactive means the rest.
SMILES,USP8 block,USP17 block,USP30 inh
COc1ccc(C2c3[nH]c4ccccc4c3C[C@H]3C(=O)N(CCCN4CCOCC4)CC(=O)N23)cc1 (stereo partly specified),-11,-28,-90
Brc1ccc(-c2cn3c4ccccc4n(CCN4CCCCC4)c3n2)cc1,48*,20,18
COc1ccc(-c2cc(C(F)F)n3ncc(C(=O)NC(C)c4ccc(C(C)C)cc4)c3n2)cc1 (stereo unspecified),24,12,26
CCc1[nH]nc(C(=O)N2[C@@H](CN)C[C@@]3(C)[C@H](O)CCCC[C@@H]23)c1C,-8,-31,-61
O=C(CCCc1c[nH]c2ccccc12)N1CCN(S(=O)(=O)c2ccc(Br)cc2)CC1,-4,8,1
CC(C)(C)c1nn(-c2ccccc2)c2[nH]c(=O)c(CNCc3ccco3)cc12,39*,-38,-280
COc1cc2c(=O)n(CCCC(=O)NCC3CCCO3)c(=O)n(CC(=O)NC3CCCCC3)c2cc1OC (stereo unspecified),12,3,33*
O=C(CCc1nnc2n(Cc3ccc(F)cc3)c(=O)c3ccccc3n12)N1CCN(Cc2ccccc2)CC1,-4,-12,5
CC1=C[C@H]2N(c3ccc(C)cc31)[C@H](C(=O)C(C)(C)C)[C@@H](C(=O)c1ccccc1)[C@]21C(=O)Nc2ccccc21,80*,41*,-93
Cc1nn(CC(=O)c2ccc3c(c2)NC(=O)CO3)c(C)c1[N+](=O)[O-],-45,15,-7
COc1ccc(/C=C/c2nc(-c3ccc4oc(C)nc4c3)no2)cc1,31*,.,6
O=C(C1CCCC1)N1CCCC(Cc2cnc(-c3ncc[nH]3)cn2)C1 (stereo unspecified),-33,-12,0
CC(C)n1ncc2c(C(=O)NCCc3cccc(Cl)c3)cc(C3CC3)nc21,15,.,-61
O=S1(=O)c2ccccc2NC(c2ccc(F)cc2)N1Cc1ccccc1 (stereo unspecified),4,-3,-11
Cc1ccccc1-n1nc2c(c1NC(=O)c1ccc(F)c(F)c1)CS(=O)(=O)C2,-23,-8,-2
Cc1ccc(CN2C[C@@H]3c4nc(N(C)C)ncc4CS(=O)(=O)[C@@H]3C2)cc1,1,-3,31*
Cc1cccc(NC(=O)CN2C(=O)CC(c3ccccc3)=Nc3ccccc32)c1C,11,16,34*
CC(CCc1ccccc1)NC(=O)[C@H](C)N1C(=O)N2CCc3c([nH]c4ccccc34)[C@@]2(C)C1=O (stereo partly specified),1,.,0
CCOc1ccc(NC(=O)CSc2nc3ncc(Br)cc3[nH]2)cc1,8,-20,-34
CC(=O)N1CCC2(CCN(C(=O)c3ccc(C(F)(F)F)cc3)CC2)C1,2,7,16
O=C(CCn1c(=O)c2ccccc2n(CC(=O)Nc2ccc3c(c2)OCCO3)c1=O)NCCc1ccccc1,6,48*,4
O=C1CC(c2ccccc2)n2nc(NC(=O)c3ccccc3F)nc2N1 (stereo unspecified),44*,-1,0
COc1ccc(CCNC(=O)CCn2c(=O)c3ccccc3n(Cc3ccccc3C#N)c2=O)cc1OC,-18,3,15
COc1ccccc1-c1nc2c3c(C)c(C)n(-c4ccc(Br)cn4)c3ncn2n1,14,51*,-149
COc1cc(Br)c(CC(=O)OCC(=O)c2cc(C)n(-c3ccc(Cl)cc3)c2C)cc1OC,-7,-28,-59
SMILES,USP8 block,USP17 block,USP30 inh
COC(=O)CN1CC2(CCN(Cc3ccccc3)CC2)COc2ccccc2S1(=O)=O,-59,-17,-9
CC1CCc2c(sc3nc(SCC(=O)NCc4ccco4)[nH]c(=O)c23)C1 (stereo unspecified),-4,0,-20
O=C(CSc1ccc(-c2ccncc2)nn1)NCc1ccc2c(c1)OCO2,-3,-1,2
Cc1ccc(NC(=O)C(c2ccccc2)N2CCN(c3ccccn3)CC2)cc1 (stereo unspecified),9,7,23
O=C(O)CCn1c(=O)[nH]c2cc3c(cc2c1=O)OCO3,-6,-12,-21
COc1cc2c(=O)n(CC3CCCO3)c(=O)n(CC(=O)Nc3ccc4c(c3)OCCO4)c2cc1OC (stereo unspecified),12,49*,38*
CCc1nc(SCC(=O)Nc2cc(OC)ccc2OC)c2oc3ccccc3c2n1,29,16,13
CC1(c2ncc(CNC(=O)c3cnn4cccnc34)cn2)CCCCO1 (stereo unspecified),2,0,-6
CCc1cc(C(=O)c2ccc(OC)cc2)c(NC(=O)CCC(=O)O)s1,1,29,31*
Cc1ccc(CC(=O)N2CCC3(C2)C(=O)Nc2ccccc23)cc1 (stereo unspecified),-25,-1,15
Cc1ccc2oc(C(=O)NCC(c3ccco3)N3CCCC3)cc(=O)c2c1 (stereo unspecified),-1,-10,-4
COc1cc(NC(=O)Cn2nc(-c3ccc(F)cc3)ccc2=O)ccc1-n1cnnn1,39*,79*,43*
FC(F)(F)c1cc(C(F)(F)F)c2ccc(N3CCC4(CC3)OCCO4)nc2n1,9,30*,30
CCN(CCCNC(=O)CCc1nnc2n(Cc3ccc(C)cc3)c(=O)c3ccccc3n12)c1cccc(C)c1,6,6,24
Cc1nc(NC(=O)c2nnn(-c3ccc(F)cc3)n2)sc1C,7,40*,-2
Cc1cc(C)n(-c2cc(C(=O)N3CCN(C(=O)c4ccccc4F)CC3)ccc2F)n1,-25,3,14
CNC(=O)C1CN(C(=O)Nc2cccc(C)c2)CC12CCCC2 (stereo unspecified),-10,-4,1
COc1ccc(OCCn2c(C3CC(=O)N(C)C3)nc3ccccc32)cc1 (stereo unspecified),23,0,11
CC1=C(C(=O)Nc2c(C)cc(C)cc2C)C2(CCC(C)CC2)OC1=O (stereo unspecified),-10,34*,-14
Cc1cc(C)n(CC(=O)NCc2ccc(F)cc2F)c1-c1nc(C2CC2)no1,16,31*,33*
CC1(C)OC2=C(C(=O)c3cc(O)cc(O)c3C2=O)c2cc(CO)c(O)cc21,10,82*,0
COc1cccc2cc(C(=O)C3=C(O)C(=O)N(CCCN(C)C)C3c3ccco3)oc12 (stereo unspecified),44*,22,0
O=C(CCc1nc2sc3c(c2c(=O)[nH]1)CCCCC3)NCc1ccc2c(c1)OCO2,-4,5,-9
Cc1cccc(NC(=O)C(C)n2c(C)nc3onc(C)c3c2=O)c1 (stereo unspecified),0,0,-6
O=S(=O)(NCc1csc2ccc(Cl)cc12)c1cccc2cccnc12,38*,6,29
CC(=O)O[C@H]1CC[C@]2(C)[C@H]3Cc4c(O)cc5c(c4O[C@]3(C)CC[C@H]2C1(C)C)CNC5=O,-7,34*,0
Cc1ccc(CN2CC[C@H]3C[C@H](C(=O)Nc4cccnc4)O[C@@H]3C2)s1,-223,-24,2
Oc1ccccc1CNc1nc2ccccc2n1CCN1CCCCC1,8,0,2
O=S(=O)(Nc1ccc2c(c1)OCCO2)c1ccc(-c2ccon2)s1,0,-6,-22

# Screening results deposited in PubChem by Buhrlage Lab, Dana-Farber Cancer Institute and Novartis Institutes for BioMedical Research (Cambridge, Mass).
